Laboratory results published in ChEMBL document CHEMBL1961873, “Compounds: GSK PKIS; Assays: Nanosyn kinase panel” (2012).

Legend:
[1] = target: T1, Ephrin type-B receptor 2 (Homo sapiens) (UniProt P29323); conditions: at 1 µM
T1 sequence (whole entry): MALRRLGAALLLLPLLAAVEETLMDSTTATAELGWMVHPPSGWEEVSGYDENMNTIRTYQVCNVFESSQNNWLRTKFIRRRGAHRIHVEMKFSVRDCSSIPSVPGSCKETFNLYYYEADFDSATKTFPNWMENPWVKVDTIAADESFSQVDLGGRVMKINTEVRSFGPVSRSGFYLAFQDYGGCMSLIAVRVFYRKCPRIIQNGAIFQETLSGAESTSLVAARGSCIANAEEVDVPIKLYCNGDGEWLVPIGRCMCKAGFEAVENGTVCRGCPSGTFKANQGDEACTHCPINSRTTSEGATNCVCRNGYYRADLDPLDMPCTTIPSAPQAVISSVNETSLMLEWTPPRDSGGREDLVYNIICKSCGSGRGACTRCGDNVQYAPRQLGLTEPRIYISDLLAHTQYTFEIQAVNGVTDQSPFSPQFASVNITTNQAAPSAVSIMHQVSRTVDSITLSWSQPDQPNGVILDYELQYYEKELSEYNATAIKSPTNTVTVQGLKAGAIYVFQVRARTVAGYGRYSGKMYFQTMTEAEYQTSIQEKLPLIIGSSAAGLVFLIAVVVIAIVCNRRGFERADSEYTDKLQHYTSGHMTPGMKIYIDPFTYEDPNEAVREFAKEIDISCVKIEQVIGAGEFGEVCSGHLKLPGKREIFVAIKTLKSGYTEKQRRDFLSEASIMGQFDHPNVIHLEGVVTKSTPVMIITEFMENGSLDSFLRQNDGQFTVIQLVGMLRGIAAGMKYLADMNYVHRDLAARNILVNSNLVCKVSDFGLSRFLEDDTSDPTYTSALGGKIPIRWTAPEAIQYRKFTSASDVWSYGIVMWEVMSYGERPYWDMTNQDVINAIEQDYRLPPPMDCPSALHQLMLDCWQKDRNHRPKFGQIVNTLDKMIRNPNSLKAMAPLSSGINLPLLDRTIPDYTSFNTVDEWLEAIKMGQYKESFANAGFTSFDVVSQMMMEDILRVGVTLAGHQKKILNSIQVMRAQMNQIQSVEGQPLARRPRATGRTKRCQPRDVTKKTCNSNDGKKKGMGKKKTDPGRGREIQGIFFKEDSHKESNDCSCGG

[2] = target: T2, Ephrin type-B receptor 3 (Homo sapiens) (UniProt P54753); conditions: at 0.1 µM
T2 sequence (whole entry): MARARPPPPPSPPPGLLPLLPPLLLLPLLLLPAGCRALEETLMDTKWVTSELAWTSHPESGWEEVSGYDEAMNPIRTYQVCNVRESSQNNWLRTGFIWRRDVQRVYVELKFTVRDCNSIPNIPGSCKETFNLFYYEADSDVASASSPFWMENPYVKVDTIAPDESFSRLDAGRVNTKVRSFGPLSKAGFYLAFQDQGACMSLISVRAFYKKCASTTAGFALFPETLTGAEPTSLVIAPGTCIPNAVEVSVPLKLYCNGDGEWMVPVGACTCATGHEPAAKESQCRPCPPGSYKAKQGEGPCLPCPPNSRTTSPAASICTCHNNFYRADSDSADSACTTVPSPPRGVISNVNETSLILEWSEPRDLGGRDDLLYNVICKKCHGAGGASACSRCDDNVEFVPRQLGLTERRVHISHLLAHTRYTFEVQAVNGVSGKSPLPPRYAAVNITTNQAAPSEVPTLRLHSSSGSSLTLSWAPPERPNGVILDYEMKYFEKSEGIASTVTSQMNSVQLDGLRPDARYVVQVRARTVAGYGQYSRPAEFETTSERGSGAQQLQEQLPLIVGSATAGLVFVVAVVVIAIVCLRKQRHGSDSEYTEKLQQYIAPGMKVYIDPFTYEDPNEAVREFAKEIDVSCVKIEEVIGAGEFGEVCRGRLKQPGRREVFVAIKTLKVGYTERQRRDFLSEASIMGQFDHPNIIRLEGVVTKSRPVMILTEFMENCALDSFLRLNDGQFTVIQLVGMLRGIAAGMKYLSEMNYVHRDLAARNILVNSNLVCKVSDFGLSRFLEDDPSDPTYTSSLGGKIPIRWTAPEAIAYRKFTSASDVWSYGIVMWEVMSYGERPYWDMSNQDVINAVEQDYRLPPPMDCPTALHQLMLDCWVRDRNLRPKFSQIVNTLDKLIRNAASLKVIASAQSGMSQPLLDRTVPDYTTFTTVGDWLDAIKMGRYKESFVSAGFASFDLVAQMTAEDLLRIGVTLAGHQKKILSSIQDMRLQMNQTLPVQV

[3] = target: T2, Ephrin type-B receptor 3 (Homo sapiens); conditions: at 1 µM
[4] = target: T3, Ephrin type-B receptor 4 (Homo sapiens) (UniProt P54760); conditions: at 0.1 µM
T3 sequence (whole entry): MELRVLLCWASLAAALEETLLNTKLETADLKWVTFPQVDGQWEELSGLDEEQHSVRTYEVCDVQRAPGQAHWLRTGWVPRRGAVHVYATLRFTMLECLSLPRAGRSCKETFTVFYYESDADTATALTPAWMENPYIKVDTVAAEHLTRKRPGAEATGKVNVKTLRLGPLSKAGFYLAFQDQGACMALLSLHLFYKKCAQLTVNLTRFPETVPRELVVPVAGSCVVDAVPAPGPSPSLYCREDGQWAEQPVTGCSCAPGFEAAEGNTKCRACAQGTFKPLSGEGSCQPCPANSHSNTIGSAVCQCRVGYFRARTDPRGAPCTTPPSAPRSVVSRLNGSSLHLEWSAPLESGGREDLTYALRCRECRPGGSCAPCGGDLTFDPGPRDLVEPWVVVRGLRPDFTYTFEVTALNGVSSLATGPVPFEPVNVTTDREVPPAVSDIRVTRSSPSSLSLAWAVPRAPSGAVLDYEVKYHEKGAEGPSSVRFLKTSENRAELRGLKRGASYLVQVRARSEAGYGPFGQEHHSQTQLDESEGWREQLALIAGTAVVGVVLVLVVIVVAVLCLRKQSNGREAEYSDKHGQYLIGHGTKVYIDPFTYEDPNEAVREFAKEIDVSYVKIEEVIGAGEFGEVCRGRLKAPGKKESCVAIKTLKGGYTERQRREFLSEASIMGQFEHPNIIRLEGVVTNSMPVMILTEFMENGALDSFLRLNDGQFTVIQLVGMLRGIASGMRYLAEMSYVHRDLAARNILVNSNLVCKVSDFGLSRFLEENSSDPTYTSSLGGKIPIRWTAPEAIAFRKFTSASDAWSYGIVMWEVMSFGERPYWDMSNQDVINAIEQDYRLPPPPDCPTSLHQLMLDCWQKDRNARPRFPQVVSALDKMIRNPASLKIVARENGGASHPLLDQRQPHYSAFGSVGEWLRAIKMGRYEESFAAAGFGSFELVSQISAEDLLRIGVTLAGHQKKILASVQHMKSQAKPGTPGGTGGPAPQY

[5] = target: T3, Ephrin type-B receptor 4 (Homo sapiens); conditions: at 1 µM
[6] = target: Receptor tyrosine-protein kinase erbB-2 (Homo sapiens) (UniProt P04626); conditions: at 0.1 µM
[7] = target: Receptor tyrosine-protein kinase erbB-2 (Homo sapiens) (UniProt P04626); conditions: at 1 µM
[8] = target: Receptor tyrosine-protein kinase erbB-4 (Homo sapiens) (UniProt Q15303); conditions: at 0.1 µM
[9] = target: Receptor tyrosine-protein kinase erbB-4 (Homo sapiens) (UniProt Q15303); conditions: at 1 µM
[10] = target: Tyrosine-protein kinase Fer (Homo sapiens) (UniProt P16591); conditions: at 0.1 µM
Sequence of Tyrosine-protein kinase Fer (Homo sapiens) (P16591 whole entry, looked up): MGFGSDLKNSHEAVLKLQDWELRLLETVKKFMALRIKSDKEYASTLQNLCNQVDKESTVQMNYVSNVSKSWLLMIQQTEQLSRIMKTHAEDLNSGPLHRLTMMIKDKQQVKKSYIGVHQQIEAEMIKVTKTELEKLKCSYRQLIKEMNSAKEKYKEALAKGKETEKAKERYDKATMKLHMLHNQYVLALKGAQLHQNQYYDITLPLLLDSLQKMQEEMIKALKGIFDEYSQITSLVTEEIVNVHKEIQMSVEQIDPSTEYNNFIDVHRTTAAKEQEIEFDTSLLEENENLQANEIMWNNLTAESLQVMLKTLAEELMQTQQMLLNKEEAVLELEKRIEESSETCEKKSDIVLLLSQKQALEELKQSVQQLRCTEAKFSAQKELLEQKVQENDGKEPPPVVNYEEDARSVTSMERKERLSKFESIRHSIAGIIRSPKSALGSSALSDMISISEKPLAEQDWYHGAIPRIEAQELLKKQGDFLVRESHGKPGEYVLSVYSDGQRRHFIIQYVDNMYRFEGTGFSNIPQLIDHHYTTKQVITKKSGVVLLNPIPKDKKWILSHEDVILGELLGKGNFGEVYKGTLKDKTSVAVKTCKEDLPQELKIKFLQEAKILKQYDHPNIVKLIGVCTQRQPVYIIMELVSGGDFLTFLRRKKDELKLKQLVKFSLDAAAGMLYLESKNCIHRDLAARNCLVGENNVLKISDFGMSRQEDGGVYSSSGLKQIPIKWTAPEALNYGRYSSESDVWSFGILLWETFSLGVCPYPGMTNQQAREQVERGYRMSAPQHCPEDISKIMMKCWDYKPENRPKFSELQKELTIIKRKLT

[11] = target: Tyrosine-protein kinase Fer (Homo sapiens) (UniProt P16591); conditions: at 1 µM
[12] = target: Tyrosine-protein kinase Fes/Fps (Homo sapiens) (UniProt P07332); conditions: at 0.1 µM
Sequence of Tyrosine-protein kinase Fes/Fps (Homo sapiens) (P07332 whole entry): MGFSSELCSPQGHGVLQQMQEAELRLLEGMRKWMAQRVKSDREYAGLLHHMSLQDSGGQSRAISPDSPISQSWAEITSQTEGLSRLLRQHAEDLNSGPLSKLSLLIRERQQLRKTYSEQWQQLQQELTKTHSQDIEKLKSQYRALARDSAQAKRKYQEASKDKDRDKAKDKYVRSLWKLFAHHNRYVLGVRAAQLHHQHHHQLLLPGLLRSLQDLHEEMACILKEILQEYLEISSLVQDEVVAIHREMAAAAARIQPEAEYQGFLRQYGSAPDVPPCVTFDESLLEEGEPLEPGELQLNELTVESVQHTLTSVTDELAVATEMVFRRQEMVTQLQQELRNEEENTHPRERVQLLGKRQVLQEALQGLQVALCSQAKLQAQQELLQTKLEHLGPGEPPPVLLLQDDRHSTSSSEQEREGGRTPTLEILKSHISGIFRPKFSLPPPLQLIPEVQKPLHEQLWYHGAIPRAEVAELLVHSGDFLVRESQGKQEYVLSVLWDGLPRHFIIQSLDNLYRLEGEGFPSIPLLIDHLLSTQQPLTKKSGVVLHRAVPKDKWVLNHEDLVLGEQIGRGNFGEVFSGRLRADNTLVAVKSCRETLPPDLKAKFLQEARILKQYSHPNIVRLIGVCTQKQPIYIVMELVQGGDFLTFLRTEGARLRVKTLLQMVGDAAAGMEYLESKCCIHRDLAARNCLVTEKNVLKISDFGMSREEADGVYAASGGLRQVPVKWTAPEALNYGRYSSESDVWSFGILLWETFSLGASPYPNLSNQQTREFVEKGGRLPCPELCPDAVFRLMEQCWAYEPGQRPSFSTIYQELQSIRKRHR

[13] = target: Tyrosine-protein kinase Fes/Fps (Homo sapiens) (UniProt P07332); conditions: at 1 µM
[14] = target: Fibroblast growth factor receptor 1 (Homo sapiens) (UniProt P11362); conditions: at 0.1 µM
Sequence of Fibroblast growth factor receptor 1 (Homo sapiens) (P11362 22-822 limits assumed): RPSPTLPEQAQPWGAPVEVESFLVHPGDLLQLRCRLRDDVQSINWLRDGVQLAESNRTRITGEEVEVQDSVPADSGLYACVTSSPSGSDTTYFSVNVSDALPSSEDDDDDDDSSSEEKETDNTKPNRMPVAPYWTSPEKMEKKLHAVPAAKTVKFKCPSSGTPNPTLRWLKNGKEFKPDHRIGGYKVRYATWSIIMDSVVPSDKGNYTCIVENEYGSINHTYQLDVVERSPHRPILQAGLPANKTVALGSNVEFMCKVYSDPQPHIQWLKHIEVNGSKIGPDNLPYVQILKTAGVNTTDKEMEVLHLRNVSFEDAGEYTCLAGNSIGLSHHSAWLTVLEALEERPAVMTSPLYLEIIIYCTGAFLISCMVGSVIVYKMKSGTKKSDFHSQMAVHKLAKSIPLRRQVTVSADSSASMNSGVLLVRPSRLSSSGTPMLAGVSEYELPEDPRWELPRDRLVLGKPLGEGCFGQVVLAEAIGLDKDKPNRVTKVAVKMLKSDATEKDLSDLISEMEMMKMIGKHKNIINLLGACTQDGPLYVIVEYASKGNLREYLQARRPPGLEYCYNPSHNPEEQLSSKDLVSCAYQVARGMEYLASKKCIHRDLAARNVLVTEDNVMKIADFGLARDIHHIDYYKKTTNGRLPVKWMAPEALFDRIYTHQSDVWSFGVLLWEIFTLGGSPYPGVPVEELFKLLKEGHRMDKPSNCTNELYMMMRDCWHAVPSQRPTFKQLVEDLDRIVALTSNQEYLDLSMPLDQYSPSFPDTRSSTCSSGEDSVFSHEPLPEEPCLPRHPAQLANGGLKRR

[15] = target: Fibroblast growth factor receptor 1 (Homo sapiens) (UniProt P11362); conditions: at 1 µM
[16] = target: Fibroblast growth factor receptor 2 (Homo sapiens) (UniProt P21802); conditions: at 0.1 µM
Sequence of Fibroblast growth factor receptor 2 (Homo sapiens) (P21802 22-821 limits assumed): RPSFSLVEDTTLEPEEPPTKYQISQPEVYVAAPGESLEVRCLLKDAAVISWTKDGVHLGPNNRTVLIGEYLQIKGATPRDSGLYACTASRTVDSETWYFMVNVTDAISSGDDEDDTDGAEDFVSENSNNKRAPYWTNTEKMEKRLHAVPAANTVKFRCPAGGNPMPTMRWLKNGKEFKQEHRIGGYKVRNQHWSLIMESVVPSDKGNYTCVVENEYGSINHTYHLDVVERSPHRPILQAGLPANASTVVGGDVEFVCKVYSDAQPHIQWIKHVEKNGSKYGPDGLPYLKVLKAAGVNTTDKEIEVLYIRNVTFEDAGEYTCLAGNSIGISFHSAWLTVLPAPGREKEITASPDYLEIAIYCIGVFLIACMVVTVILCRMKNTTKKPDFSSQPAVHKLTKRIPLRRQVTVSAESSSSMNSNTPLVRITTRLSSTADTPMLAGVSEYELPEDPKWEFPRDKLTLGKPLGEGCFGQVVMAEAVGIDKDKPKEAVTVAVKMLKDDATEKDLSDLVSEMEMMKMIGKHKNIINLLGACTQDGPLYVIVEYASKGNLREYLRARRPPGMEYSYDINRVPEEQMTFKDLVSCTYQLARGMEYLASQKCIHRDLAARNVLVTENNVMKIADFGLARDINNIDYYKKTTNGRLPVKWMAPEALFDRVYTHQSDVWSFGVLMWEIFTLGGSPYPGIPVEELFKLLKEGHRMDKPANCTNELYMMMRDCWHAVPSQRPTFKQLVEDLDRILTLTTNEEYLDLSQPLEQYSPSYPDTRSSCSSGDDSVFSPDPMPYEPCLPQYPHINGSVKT

[17] = target: Fibroblast growth factor receptor 2 (Homo sapiens) (UniProt P21802); conditions: at 1 µM
[18] = target: Fibroblast growth factor receptor 3 (Homo sapiens) (UniProt P22607); conditions: at 0.1 µM
Sequence of Fibroblast growth factor receptor 3 (Homo sapiens) (P22607 23-806 limits assumed): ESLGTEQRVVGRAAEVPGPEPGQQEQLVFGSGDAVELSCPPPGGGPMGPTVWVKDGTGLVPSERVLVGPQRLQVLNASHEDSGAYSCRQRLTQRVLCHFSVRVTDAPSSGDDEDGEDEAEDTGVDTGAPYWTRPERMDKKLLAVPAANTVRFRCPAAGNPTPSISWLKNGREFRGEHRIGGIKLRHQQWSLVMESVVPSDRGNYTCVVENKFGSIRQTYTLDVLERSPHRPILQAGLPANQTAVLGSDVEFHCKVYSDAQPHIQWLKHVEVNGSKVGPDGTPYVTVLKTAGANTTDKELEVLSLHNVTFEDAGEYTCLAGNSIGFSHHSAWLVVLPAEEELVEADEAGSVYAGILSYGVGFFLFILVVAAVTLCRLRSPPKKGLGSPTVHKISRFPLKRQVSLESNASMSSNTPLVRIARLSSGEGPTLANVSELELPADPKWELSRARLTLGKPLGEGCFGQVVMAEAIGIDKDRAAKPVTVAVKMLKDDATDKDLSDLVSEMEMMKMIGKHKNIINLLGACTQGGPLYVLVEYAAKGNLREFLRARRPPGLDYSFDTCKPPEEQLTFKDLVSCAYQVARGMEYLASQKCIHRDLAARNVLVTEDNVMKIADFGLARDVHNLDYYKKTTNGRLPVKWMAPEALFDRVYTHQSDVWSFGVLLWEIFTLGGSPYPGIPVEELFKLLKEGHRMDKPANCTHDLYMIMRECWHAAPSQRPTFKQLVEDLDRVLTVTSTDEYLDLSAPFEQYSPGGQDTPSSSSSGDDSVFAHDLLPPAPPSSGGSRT

[19] = target: Fibroblast growth factor receptor 3 (Homo sapiens) (UniProt P22607); conditions: at 1 µM
[20] = target: Fibroblast growth factor receptor 4 (Homo sapiens) (UniProt P22455); conditions: at 0.1 µM;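 also: values are mean percent inhibition of FGFR4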
Sequence of Fibroblast growth factor receptor 4 (Homo sapiens) (P22455 22-802 limits assumed): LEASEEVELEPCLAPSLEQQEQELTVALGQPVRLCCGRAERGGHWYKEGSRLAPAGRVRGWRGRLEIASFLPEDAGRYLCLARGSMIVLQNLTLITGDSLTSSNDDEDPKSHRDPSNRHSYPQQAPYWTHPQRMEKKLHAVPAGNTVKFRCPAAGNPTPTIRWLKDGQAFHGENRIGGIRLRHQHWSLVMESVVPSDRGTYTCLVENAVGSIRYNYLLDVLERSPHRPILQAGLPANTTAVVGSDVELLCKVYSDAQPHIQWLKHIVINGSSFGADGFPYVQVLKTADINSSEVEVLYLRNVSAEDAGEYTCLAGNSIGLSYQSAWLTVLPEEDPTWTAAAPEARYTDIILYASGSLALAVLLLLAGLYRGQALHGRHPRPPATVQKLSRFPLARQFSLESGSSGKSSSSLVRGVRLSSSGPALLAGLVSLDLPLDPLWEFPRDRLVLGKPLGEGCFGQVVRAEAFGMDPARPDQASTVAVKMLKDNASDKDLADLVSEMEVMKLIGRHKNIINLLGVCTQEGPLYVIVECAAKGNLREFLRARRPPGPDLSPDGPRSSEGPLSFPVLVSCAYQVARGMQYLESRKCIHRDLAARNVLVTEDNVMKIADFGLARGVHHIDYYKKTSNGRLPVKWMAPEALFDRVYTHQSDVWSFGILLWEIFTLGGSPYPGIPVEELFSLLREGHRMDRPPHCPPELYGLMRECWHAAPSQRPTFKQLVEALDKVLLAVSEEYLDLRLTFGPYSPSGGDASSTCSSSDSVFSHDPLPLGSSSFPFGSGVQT

Row | SMILES | inhibition [1] [%] | inhibition [2] [%] | inhibition [3] [%] | inhibition [4] [%] | inhibition [5] [%] | inhibition [6] [%] | inhibition [7] [%] | inhibition [8] [%] | inhibition [9] [%] | inhibition [10] [%] | inhibition [11] [%] | inhibition [12] [%] | inhibition [13] [%] | inhibition [14] [%] | inhibition [15] [%] | inhibition [16] [%] | inhibition [17] [%] | inhibition [18] [%] | inhibition [19] [%] | inhibition [20] [%]
1 | COc1cc(Nc2ncc3c(C)nc(-c4cccc(C(F)(F)F)c4)n3n2)cc(OC)c1OC | 57.1 | 6.46 | 3.53 | 5.85 | 31.1 | 0.82 | 3.68 | 5.34 | 8.32 | 3.27 | 16.6 | 2.74 | 4.66 | 0.79 | 3.96 | 1.87 | 10.6 | 3.25 | 4.79 | 0.66
2 | CN(C)CCCNc1nccc(-c2c(-c3ccc(F)cc3)nn3cc(C(F)(F)F)ccc23)n1 | 19.7 | 0.41 | -0.85 | -2.73 | 0.9 | 0.46 | -1.57 | 0.88 | -0.51 | 1.94 | 1.37 | 0.87 | 1.2 | 0.95 | 0.04 | -2.72 | 0.99 | -1.5 | -0.97 | -3.68
3 | NS(=O)(=O)c1ccc(N/N=C2\C(=O)Nc3ccc(C(=O)NCCCn4ccnc4)cc32)cc1 | 13.3 | 5.75 | 4.37 | 1.61 | 5.27 | 4.39 | 5.69 | 8.45 | 14.6 | – | – | 2.9 | 3.18 | 1.31 | 4.32 | 3.11 | 8.85 | 4.75 | 5.37 | -9.93
4 | CCc1cccc(CC)c1/C=C/c1cncc(C(=O)NC)c1 | 11.1 | 3.73 | 2.63 | 1.12 | 1.84 | 0.13 | -1.35 | 12.1 | 14.1 | 1.86 | 1.64 | 2.16 | 2.33 | 5.4 | 11.8 | 5.9 | 9.23 | 6.74 | 9.45 | -1.16
5 | O=C(Nc1n[nH]c2cc(-c3ccccc3)ccc12)C1CC1 | 17.1 | 2.9 | 2.89 | 2.92 | 4.63 | 4.46 | 1.33 | 13.8 | 15.8 | 6.13 | 5.6 | 2.97 | 2.53 | 8.51 | 2.95 | 3.3 | 7.98 | 6.47 | 5.96 | -0.91
6 | Fc1ccc(-c2c(-c3ccncc3)nc3n2CCS3)cc1 | 6.7 | 1.23 | 1.23 | -4.56 | -2.17 | 1.03 | 0.17 | 2.91 | 4.97 | 0.77 | 1.89 | 1.15 | 0.99 | -4.25 | 0.23 | -1.78 | 0.6 | 1.37 | 1.47 | -6.43
7 | CCc1nccc2c1nc(-c1nonc1N)n2CC | -7.41 | 2.73 | -3.8 | 1.19 | 1.5 | -0.18 | -3.91 | 8.55 | 9.58 | 5.29 | 7.31 | 0.14 | 1.26 | -0.52 | -4.23 | -1.59 | 3.19 | -0.24 | 2.1 | -1.31
8 | Nc1nccc(-c2c(-c3ccc(F)cc3)ncn2C2CCC(O)CC2)n1 (stereo not drawn) | 35.9 | 1.08 | 32.1 | 2.5 | 14.7 | -3.17 | 4.64 | 6.79 | 45.9 | 5.39 | 19.8 | -2.78 | -2.56 | 0.56 | 11.3 | -2.57 | 1.23 | -0.35 | 1.39 | 2.77
9 | COc1cc(N2CCN(C(C)C)CC2)ccc1Nc1nc(Nc2ccc(F)cc2C(=O)NC[C@@H](O)CO)c2cc[nH]c2n1 | 6.9 | 0.85 | -0.23 | -2.73 | -3.91 | 3.24 | 10.5 | 9.31 | 15.7 | 17.7 | 60.2 | 4.45 | 20.1 | -0.71 | 5.9 | 1.11 | 1.86 | 1.06 | 3.63 | -2.86
10 | CCN(CC)Cc1ccc(Nc2nccc(-c3cnn4ncccc34)n2)cc1 | 27.2 | -0.97 | 0.55 | 1.62 | 8.4 | 3.58 | 3.96 | 1.52 | 5.17 | 3.88 | 15.5 | 5.99 | 28 | 1.77 | 11.6 | 4.18 | 8.8 | 2.66 | 5.35 | -1.71
11 | O=C(Nc1n[nH]c2cc(-c3cc(F)ccc3F)ccc12)C1CC1 | 8.75 | 8.17 | 2.98 | 2.32 | 4.67 | 3.32 | 1.51 | 8.07 | 8.44 | 2.98 | 3.05 | 2.89 | 3.45 | 0.53 | 1.69 | 1.35 | 6.04 | 3.51 | 2.02 | -1.89
12 | COc1cc2ncn(-c3cc(OCc4ccccc4C(F)(F)F)c(C(C)=O)s3)c2cc1OC | 9 | 3.62 | 3.29 | 0.64 | 3.47 | 3.47 | 4.43 | 6.91 | 9.68 | 2.43 | 7.96 | 2.84 | 2.74 | 2.64 | 2.73 | 3.27 | 9.16 | 2.58 | 6.41 | -0.33
13 | Fc1ccc(-c2ncn(C3CCNCC3)c2-c2ccnc(Oc3ccc(Oc4ccccc4)cc3)n2)cc1 | 7.3 | 4.75 | 2.76 | 2.74 | 2.19 | 3.95 | 2.11 | 6.47 | 9.01 | 1.51 | 5.54 | 3.48 | 4.42 | 6.98 | 2.81 | 6.96 | 5.56 | 7.61 | 5.27 | -7.37
